# Source: PubChem BioAssay
# Rows were chosen to be rich in hits. Some 1.3% of all compounds tested hit in one or more screens of this group.
# GC-A act – GC-A stimulated cGMP production enhancers – HEK293 GC-A cells, cGMP TR-FRET, EC30 ANP, primary screen; hit rate 0.14% among 370,000; 0% at EC30 ANP, 100% saturating ANP; activation, % at 10 µM; AID 1671463, 2021; Atrial natriuretic peptide receptor 1 (Homo sapiens), P16066; in the data active = activation above about 40%
# ADAM17 inh – ADAM17 inhibitors, primary screen, biochemical, QFRET. inhibition, % at 6.95 µM. hit rate 0.83% among 370,000. recombinant ADAM17, EDANS/DABCYL FRET peptide cleavage;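 active = inhibition above the mean of compounds lying between control limits plus 3 SD, set per campaign, cut at about 8.5% in these data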;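 also: 0% = DMSO-only wells as the low control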
# ADAM10 inh – human ADAM10 inhibitors, primary screen, biochemical, QFRET, HTS. recombinant ADAM10, EDANS/DABCYL FRET peptide cleavage, 3 h. hit rate 0.62% among 370,000. inhibition, % at 7 µM;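 active = inhibition above a per-campaign cutoff equal to the mean of compounds falling between control-based bounds plus 3 SD, cut at about 20% in these data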;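 also: 0% = DMSO wells while the 100% control is not disclosed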
# Target sequence (O14672 214-748 limits assumed): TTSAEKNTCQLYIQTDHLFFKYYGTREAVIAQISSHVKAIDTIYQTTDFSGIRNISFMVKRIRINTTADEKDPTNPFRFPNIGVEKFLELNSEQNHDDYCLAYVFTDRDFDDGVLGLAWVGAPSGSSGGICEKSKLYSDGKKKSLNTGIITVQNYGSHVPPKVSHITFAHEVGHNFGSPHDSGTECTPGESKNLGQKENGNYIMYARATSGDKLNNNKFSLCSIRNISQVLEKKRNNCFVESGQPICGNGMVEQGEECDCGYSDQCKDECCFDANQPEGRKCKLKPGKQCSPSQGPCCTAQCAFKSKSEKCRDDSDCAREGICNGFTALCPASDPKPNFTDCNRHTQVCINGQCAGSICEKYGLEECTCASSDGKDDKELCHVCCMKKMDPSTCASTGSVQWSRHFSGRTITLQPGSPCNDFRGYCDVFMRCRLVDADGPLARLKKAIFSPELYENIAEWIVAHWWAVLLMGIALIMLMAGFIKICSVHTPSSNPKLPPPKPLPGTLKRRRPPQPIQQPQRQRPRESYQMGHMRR
# GC-B act – human GC-B receptor activators, primary screen, HEK293 GC-B cells, cGMP TR-FRET, EC30 CNP | Atrial natriuretic peptide receptor 2 (Homo sapiens), P20594 | 0% at EC30 CNP, 100% saturating CNP | activation, % at 10 µM | hit rate 0.11% among 370,000 | AID 1920062, 2024;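 active = activation at 10 µM reaching about 35% in either raw or pattern-adjusted values, limit read from the data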
# ADAM10 counter – ADAM10 inhibitors, counter-screen for ADAM17 exosite inhibitor project, biochemical, FRET, human ADAM10; shares compounds with ADAM17 inh; recombinant ADAM10, EDANS/DABCYL FRET peptide cleavage, 3 h; inhibition, % at 6.95 µM; hit rate 47% among 2,900; AID 743256, 2014;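 active = mean inhibition over the triplicate runs exceeds the activity threshold set in the earlier primary screen, cut at about 20% in these data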;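 also: 0% = DMSO wells and 100% = marimastat wells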
# ADAM17 confirm – ADAM17 inhibitors, hit retest, confirmation, biochemical, QFRET peptide cleavage. shares compounds with ADAM17 inh. recombinant ADAM17, EDANS/DABCYL QFRET peptide cleavage. inhibition, % at 6.95 µM. hit rate 65% among 2,900. AID 743257, 2014;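 active = mean inhibition across replicates above the hit cutoff set in the primary screen, cut at about 8.5% in these data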;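 also: 0% = DMSO wells and 100% = marimastat wells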
# * marks the source's active call; other numbers are inactive results; / = no result shown.
SMILES,GC-A act,ADAM17 inh,ADAM10 inh,GC-B act,ADAM10 counter,ADAM17 confirm
COc1cccc(C(Nc2ccccc2)c2ccc3ccc(C)nc3c2O)c1 (centres undefined),0,17*,11,0,13,15*
Cc1cc2c(cc1C)CSC(c1ccccc1O)SC2,-2,7,20,4,/,/
CCOC(=O)C1CCN(S(=O)(=O)CCNC(=O)c2cccc(OC)c2)CC1,2,-3,-13,-2,/,/
O=c1[nH]n(-c2ccccc2Cl)c(=O)c2ccccc12,-2,10*,-6,5,10,10*
CCN1C(=O)[C@@H]2[C@@H](c3ccc(-c4cccc(Cl)c4)c(OC)c3)N3CCCC[C@@]3(C(=O)OC)[C@@H]2C1=O,1,9.9*,13,0,20*,16*
N#CCc1ccc(NS(=O)(=O)c2ccc(C3CCCCC3)cc2)cc1,2,10.0*,15,5,24*,10*
CCOC(=O)N1CCN(S(=O)(=O)c2ccc(C(=O)NNc3nc4c(C)cc(C)cc4s3)cc2)CC1,6,9.7*,16,-2,29*,23*
C=CCOC(=O)C1=C[C@H](c2coc3ccccc3c2=O)C[C@H](OCc2ccc(CO)cc2)O1,-1,-4,-5,-3,/,/
COc1ccc(OC)c(NC(=O)CSc2nc(O)cc(=O)n2CC(C)C)c1,-5,9.3*,8,4,3,4
CN(Cc1ccco1)C(=O)CN1C(=O)NC(c2ccccc2)(c2ccccc2)C1=O,4,-1,-7,3,/,/
COCCN(C(=O)C1CCC1)c1c(N)n(CC(C)C)c(=O)[nH]c1=O,-2,-3,-6,3,/,/
O=C(COC(=O)c1ccc(Sc2ncn[nH]2)c([N+](=O)[O-])c1)Nc1ccc(Cl)cc1,-1,6,9,-4,/,/
CC(Oc1ccccc1)c1ccnc(N)n1 (centres undefined),2,-2,-3,2,/,/
COc1ccc(-c2c(-c3ccc(OCC(=O)NN)cc3O)n[nH]c2C(F)(F)F)cc1,2,12*,19,0,10,8
COc1ccc(NC(=O)C(c2ccc(C)cc2)N(C)C(=O)Cc2cccs2)cc1 (centres undefined),3,9.0*,7,2,2,6
C=CCOC(=O)C1=C[C@@H](c2coc3ccccc3c2=O)C[C@@H](OCc2ccc(CO)cc2)O1,-1,15*,7,-6,26*,10*
COC(=O)[C@]12C[C@H](CC(=O)NCc3ccccc3)C(=O)N(Cc3cccc4ccccc34)C1=C[C@H](C1CCCC1)O[C@@H]2C,-3,10*,17,-7,25*,17*
COc1cc(S(=O)(=O)N2CCN(Cc3ccc4c(c3)OCO4)CC2)c(C)cc1C,-6,5,11,1,/,/
CC(Oc1ccc(Cl)cc1Cl)c1ccnc(N)n1 (centres undefined),8,9.2*,16,10,2,3
O=C(Nc1cc(C(F)(F)F)ccc1N1CCCCC1)C1=COCCO1,1,0,-14,6,/,/
